# Assay results published in the supplement of paper PMC11172423.
# Values without a mark were called inactive.
# Legend:
# [1] = system: Falciformispora senegalensis CBS197.79; assay: growth relative to untreated control; higher = less inhibition, active = 20 or less
# Summary of the method: (§1)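 Compound at 100 or 25 µM was applied for 7 days at 37 °C to hyphal fragments of M. mycetomatis MM55 or F. senegalensis CBS197.79 in 96-well plates. Fragments were suspended in colourless RPMI 1640 with L-glutamine and MOPS at 68–72% transmission at 660 nm, and viability was read with MTS (2 h, 490 nm) or resazurin (600 nm). Growth is reported as blank-corrected metabolic activity relative to the blank-corrected untreated growth control.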
# [2] = system: Madurella mycetomatis MM55; assay: as above
# Summary of the method: as §1
SMILES,growth ([1]; 25 µM),growth ([1]; 100 µM),growth ([2]; 25 µM) [%],growth ([2]; 100 µM) [%]
CC(C)Nc1cc2c(cn1)nc(Nc1cc(Cl)cc(C#N)c1)n2C1CCNCC1,97.8%,106%,–,–
CC(=O)N1CCN(c2ccc(OC[C@H]3CO[C@](Cn4ccnc4)(c4ccc(Cl)cc4Cl)O3)cc2)CC1,31.6%,12.3% (active),–,–
CCCCCOc1ccc(-c2ccc(-c3ccc(C(=O)N[C@H]4C[C@@H](O)[C@@H](O)NC(=O)[C@@H]5[C@@H](O)[C@@H](C)CN5C(=O)[C@H]([C@@H](C)O)NC(=O)[C@H]([C@H](O)[C@@H](O)c5ccc(O)cc5)NC(=O)[C@@H]5C[C@@H](O)CN5C(=O)[C@H]([C@@H](C)O)NC4=O)cc3)cc2)cc1,84.5%,67.5%,–,–
S=C(NCc1ccc2c(c1)OCO2)N1CCN(c2ncnc3c2oc2ccccc23)CC1,113%,106%,–,–
Cc1c(-c2ccc(-c3ccccc3F)cc2)nc2ccc(F)cc2c1C(=O)O,103%,98.6%,–,–
CN(C)C[C]1[CH][CH][CH][C]1CNc1ccnc2cc(Cl)ccc12.[CH]1[CH][CH][CH][CH]1.[Fe],59.2%,58%,–,–
C[C@H]1c2cccc(O)c2C(=O)C2=C(O)[C@]3(O)C(O)=C(C(N)=O)C(=O)[C@@H](N(C)C)[C@@H]3[C@@H](O)[C@@H]21,108%,108%,–,–
NC(=O)N1CCC(CC(=O)N2CCC([C@H]3c4ncc(Br)cc4CCc4cc(Cl)cc(Br)c43)CC2)CC1,105%,101%,–,–
CC(C)C[C@H](NC(=O)[C@@H](NC(=O)c1cccc(-c2ccccc2)n1)[C@@H](C)O)B(O)O,102%,99%,–,–
CC(C)(C)c1nc(-c2cccc(NS(=O)(=O)c3c(F)cccc3F)c2F)c(-c2ccnc(N)n2)s1,101%,104%,–,–
CCCC(CCC)C(=O)O,112%,106%,–,–
CN[C@@H]1[C@H](O)[C@H](NC)[C@H]2O[C@@]3(O)C(=O)C[C@@H](C)O[C@H]3O[C@@H]2[C@H]1O,105%,102%,–,–
Cc1nn(-c2cccc(Cl)c2)c2c1C(C(=O)c1ccc3c(c1)OCO3)CC(=O)N2 (stereo not drawn),87.3%,91.7%,–,–
CN1CCN(c2ccc(C(=O)NCc3cnc(C#N)nc3NCC(C)(C)C)cc2)CC1,102%,18.9% (active),–,–
O=C(c1ccc(Nc2nccc(-c3cc(Cl)cc(C(F)(F)F)c3)n2)cc1)N1CC2(COC2)C1,96%,96.8%,–,–
Fc1cccc(-c2ccc3c(c2)CC(NCc2c[nH]c4cnccc24)C3)c1 (stereo not drawn),6.11% (active),14.3% (active),–,–
CCN(CC)CCNc1nc(Nc2cccc(OC)c2)c2cnn(-c3ccccc3)c2n1,76.3%,17.5% (active),–,–
Cc1ccc(C(=O)Nc2ccc(CN3CCN(C)CC3)c(C(F)(F)F)c2)cc1C#Cc1cnc2cccnn12,20.7%,-2.57% (active),–,–
COc1cc2nccc(Oc3ccc(NC(=O)C4(C(=O)Nc5ccc(F)cc5)CC4)cc3)c2cc1OC,83.6%,98.4%,–,–

SMILES,growth ([1]; 25 µM),growth ([1]; 100 µM),growth ([2]; 25 µM) [%],growth ([2]; 100 µM) [%]
O=C(Nc1ccc(Cl)c(C(F)(F)F)c1)Nc1ccc(Cl)c(C(F)(F)F)c1,99.4%,88.1%,–,–
CCS(=O)(=O)N1CC(CC#N)(n2cc(-c3ncnc4[nH]ccc34)cn2)C1,102%,104%,–,–
C[C@H](NC(=O)c1cc2ccc(F)cc2[nH]1)c1ccccc1,91.5%,101%,–,–
CC(=O)c1nn(-c2c(Cl)cc(C(F)(F)F)cc2Cl)c(N)c1S(C)=O (stereo not drawn),94.6%,83.2%,–,–
CN1CCC(N2CCC(NC(=O)c3cc4c(F)cccc4s3)CC2)CC1,91.4%,15.5% (active),–,–
CN(C)CCN1CCCN(c2ccnc3ccsc23)CC1,90.2%,99.7%,–,–
O=c1c(Cl)c(OCc2ccc(Cl)nc2)cnn1-c1ccc(Cl)c(Cl)c1,92.2%,103%,–,–
O=C(Nc1cccc(Cl)c1)c1ccnc(N2CCC(N3CCCC3)CC2)c1,95.5%,28.1%,–,–
COc1cccc(OC2CCN(C(=O)c3cc(C(C)(C)C)nn3Cc3ccccc3)CC2)c1,82.9%,93.8%,–,–
NC(=O)C(c1ccccc1)(c1ccccc1)[C@@H]1CCN(CCc2ccc3c(c2)CCO3)C1,95.3%,97.9%,–,–
C[C@@H]1CS/C(=N\NC(=O)C(=O)[C@@H](NC(=O)C2CCCCCC2)C2CCOCC2)N1C,95.5%,98.8%,–,–
COc1cccc2c1C(=O)c1c(O)c3c(c(O)c1C2=O)C[C@@](O)(C(=O)CO)C[C@@H]3O[C@H]1C[C@H](N)[C@H](O)[C@H](C)O1,94.8%,96.3%,–,–
CC(C)(C)c1nn(-c2ccc(Cl)cc2)c2[nH]c(=O)c(CNCc3ccc4c(c3)OCO4)cc12,72.1%,66.3%,–,–
O=C(NC(CCO)C1CCCCC1)c1cc2ccc(C(F)(F)F)cc2[nH]1 (stereo not drawn),79.2%,100%,–,–
CN1[C@H]2CC[C@H]1CC(OC(c1ccccc1)c1ccccc1)C2 (stereo partly drawn),103%,103%,–,–
CC(C)(C)Nc1ncc2nc(Nc3cccc(C(F)(F)F)c3)n(CC3CCNCC3)c2n1,92.9%,97.2%,–,–
C[C@H](NC(=O)c1cc2nc(C(F)(F)F)ccc2[nH]1)c1ccccc1,88.2%,95.9%,86.1,56.8
O[C@@H](c1cc(C(F)(F)F)nc2c(C(F)(F)F)cccc12)[C@H]1CCCCN1,8.55% (active),14.8% (active),–,–
COc1ccc(-n2nc(C)c3c2NC(=O)CC3c2ccccc2OCc2ccc(F)cc2)cc1 (stereo not drawn),82.5%,77.9%,41.5,52.4

SMILES,growth ([1]; 25 µM),growth ([1]; 100 µM),growth ([2]; 25 µM) [%],growth ([2]; 100 µM) [%]
O=C1NCCN1CCN1CCC(c2cn(-c3ccc(F)cc3)c3ccc(Cl)cc23)CC1,7.42% (active),19.4% (active),–,–
Cc1noc(C2CN(C(=O)c3ccc(Nc4nccc(-c5ccc(Cl)cc5)n4)cc3)C2)n1,73.8%,99.2%,–,–
COc1ccc2nc3cc(Cl)ccc3c(Nc3cc(CN4CCCC4)c(O)c(CN4CCCC4)c3)c2n1,107%,15% (active),–,–
CN(C)c1cc(NC(=O)CNC(C)(C)C)c(O)c2c1C[C@H]1C[C@H]3[C@H](N(C)C)C(O)=C(C(N)=O)C(=O)[C@@]3(O)C(O)=C1C2=O,104%,107%,69.1,104
O[C@@H](CNC[C@H](O)[C@H]1CCc2cc(F)ccc2O1)[C@@H]1CCc2cc(F)ccc2O1,5.42% (active),12.3% (active),–,–
CCN1CCN(Cc2ccc(Nc3ncc(F)c(-c4cc(F)c5nc(C)n(C(C)C)c5c4)n3)nc2)CC1,101%,105%,80.5,85.2
CCC(C)(C)n1nnnc1C(c1cc2ccc(C)cc2[nH]c1=O)N1CCN(c2ccccc2)CC1 (stereo not drawn),86%,84.3%,–,–
N#CC[C@H](C1CCCC1)n1cc(-c2ncnc3[nH]ccc23)cn1,110%,103%,76.6,92.4
CCc1ccc2c(c1O)CCN(C)C2Cc1ccccc1Cl (stereo not drawn),78.3%,27.8%,–,–
CC(=O)Nc1ccc(NC(=O)c2cc(-c3ccc(C)cc3O)n[nH]2)cc1,81.7%,82.2%,–,–
O=C(c1ccc(Nc2nccc(-c3ccc(C(F)(F)F)c(Cl)c3)n2)cc1)N1CC(O)C1,97.7%,106%,–,–
C=CC[C@@H]1/C=C(\C)C[C@H](C)C[C@H](OC)[C@H]2O[C@@](O)(C(=O)C(=O)N3CCCC[C@H]3C(=O)O[C@H](/C(C)=C/[C@@H]3CC[C@@H](O)[C@@H](OC)C3)[C@H](C)[C@@H](O)CC1=O)[C@H](C)C[C@@H]2OC,103%,105%,–,–
CNc1ccc2cc(NC(=O)c3ccc(C(F)(F)F)c(Cl)c3)ccc2n1,69.4%,104%,–,–
CC(C)Oc1cccc(-c2ccc3nc(Nc4ncccc4N(C)C)cn3c2)n1,88.2%,93.4%,–,–
CCC(CC)COC(=O)[C@H](C)NP(=O)(OC[C@H]1O[C@@](C#N)(c2ccc3c(N)ncnn23)[C@H](O)[C@@H]1O)Oc1ccccc1 (stereo partly drawn),109%,96.3%,–,–
O=C(NCc1ccco1)c1ccc2[nH]c(COc3ccc(C45CC6CC(CC(C6)C4)C5)cc3)nc2c1,97.5%,84.5%,87.5,168
CN1CCC[C@@H]1CCO[C@](C)(c1ccccc1)c1ccc(Cl)cc1,17.9% (active),13.7% (active),–,–
COC(=O)N[C@H](C(=O)N1CCC[C@H]1c1ncc(-c2ccc(-c3ccc(-c4cnc([C@@H]5CCCN5C(=O)[C@@H](NC(=O)OC)C(C)C)[nH]4)cc3)cc2)[nH]1)C(C)C,114%,99.8%,–,–
CCN(CC)CCNC(=O)c1ccc(NC(=O)c2cc3c(C)nn(-c4ccc(Cl)cc4)c3s2)cc1,58.4%,61.2%,59.2,108
